Our source for the inhibition values is PubChem BioAssay AID1021 (Emory University Molecular Libraries Screening Center, 2008).

About 2,100 (0.95%) of roughly 220,000 compounds were called active.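 The calls were made as follows: active = compounds that cut the binding signal by more than half at the single screening dose; inactive = the rest.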 What follows is part of a selection rich in actives, with near analogues and random picks from the rest.

The target of the assay is Induced myeloid leukemia cell differentiation protein Mcl-1 (Homo sapiens) (UniProt Q07820). Briefly: disruptors of Mcl-1 and Bid BH3 peptide – biochemical, TR-FRET, 1536-well, primary screen (AID 1021).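 Also: His-tagged Mcl-1 with europium anti-His antibody binding Bid BH3 peptide; 0% = Mcl-1 plus peptide wells and 100% = peptide-only wells.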 Conditions: TR-FRET Mcl-1/Bid-Dy647 peptide binding, at 21.7 µM, stronger effect = higher value. (In general: Time-resolved FRET reads energy transfer from a long-lived donor to a nearby acceptor.)
Sequence of Induced myeloid leukemia cell differentiation protein Mcl-1 (Homo sapiens) (Q07820 whole entry, looked up): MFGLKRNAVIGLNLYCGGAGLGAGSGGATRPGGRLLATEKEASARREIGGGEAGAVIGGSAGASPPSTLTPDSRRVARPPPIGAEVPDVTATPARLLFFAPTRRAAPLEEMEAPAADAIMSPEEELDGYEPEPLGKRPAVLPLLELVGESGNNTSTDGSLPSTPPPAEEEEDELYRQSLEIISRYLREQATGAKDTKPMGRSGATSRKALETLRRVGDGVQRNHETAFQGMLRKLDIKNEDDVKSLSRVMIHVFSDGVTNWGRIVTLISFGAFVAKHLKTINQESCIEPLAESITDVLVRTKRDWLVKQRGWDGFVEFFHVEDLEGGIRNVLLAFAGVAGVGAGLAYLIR
Usually inhibition stands for the change of the read-out against control, counted positive when it falls. Regarding `CC1CCCCN1Cc1cccnc1` (stereo not given), the inhibition was 49.3% (inactive).
As for `CNC(=O)O/N=C(\N)Cc1csc2ccc(Cl)cc12`, the figure is -11.9% (inactive); as for `CN1CCN(Cc2ccc(OC(F)(F)F)cc2)CC1`, 56.4% (active); as for `Cc1cccc(N2C(=O)NC(=O)/C(=C\c3cnn(-c4ccccc4)c3)C2=O)c1`, -15.1% (inactive).
In the case of `O=C(O)COc1ccccc1/C=C1\C(=O)NC(=O)N(CCC2=CCCCC2)C1=O`, the inhibition was 2.6% (inactive).
As for `COc1ccc(-n2c(O)c(C(C)=Nc3ccc4c(c3)CCC4)c(=O)[nH]c2=O)cc1`, the figure is -2.41% (inactive); as for `COc1ccc(C(=O)C2CCCN(Cc3ccc(C)s3)C2)cc1OC` (stereo not given), -15% (inactive); as for `CCc1nnc(NS(=O)(=O)c2ccc(N=Cc3c(O)n(-c4ccccc4)c(=O)[nH]c3=O)cc2)s1`, -3.62% (inactive).
The figure for `O=C1NC(=O)N(c2ccc(F)cc2)C(=O)/C1=C/c1ccc2c(c1)CCCN2Cc1ccccc1` is 74.2% (active); for `O=C(Cc1ccccc1[N+](=O)[O-])N1CCN(Cc2ccc3c(c2)OCO3)CC1` it is -23.7% (inactive); for `O=C(c1cc2nc(-c3ccccc3)cc(-c3ccccc3)n2n1)N1CCC2(CC1)OCCO2` it is 12.9% (inactive).
For the molecule `O=c1c2ccccc2nc(/C=C/c2ccco2)n1-c1ccccc1O`, the inhibition is -66% (inactive).
The figure for `CCOc1ccc(CN(CCCl)CCCl)cc1C(=O)OC` is 63.2% (active).
As to `CC1=C2C(=O)C3C(CC=C4CC(OC5OC(O)C(O)C(O)C5CO)CCC43C)C2CCC12OC1CC(C)CNC1C2C` (stereo not given), the inhibition was -4.26% (inactive).
On to `CN1CCN(Cc2ccccc2C(F)(F)F)CC1`, for which the inhibition was -13% (inactive).
As for `CCOP(=O)(OCC)C(NC(=O)NC)C(N)=O` (stereo not given), the figure is -3.96% (inactive).
The figure for `O=C1NC(=O)N(c2ccccc2)C(=O)/C1=C/c1ccc([N+](=O)[O-])s1` is -21.7% (inactive).
As for `COc1ccccc1CN1CCN(C(=O)Cc2ccccc2)CC1`, the figure is 68% (active).
For `CC(=O)Cc1ccc(OC(C)C)cc1`, the inhibition is 29.9% (inactive).
The figure for `O=C(Cc1ccccc1)N1CCN(C2CCCCCC2)CC1` is 17% (inactive).
